Values joined by “and” are separate entries in the source; they are usually repeats but may differ in a detail not shown here. Identical values can stand only once. Compounds without any hit were thinned out: in the full panel of roughly 83,000, 20% have a hit.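 Compound tested at a single concentration for 48 hours in 96-well plates; a percent growth value below 10 was scored as active.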 Active and inactive are the calls of the source.

For 36 compounds, growth results are on record in PubChem BioAssay (NCI).

The first experiment deals with SN12C renal. Briefly: NCI-60 one-dose screen, 48 h (100 = growth as untreated, 0 = no growth, -100 = all killed). The conditions noted are these: 0.01 µM. How it is done:
Growth inhibition of the SN12C human tumor cell line is measured as a screen for anti-cancer activity. Cells are grown in 96 well plates and exposed to the test compound for 48 hours. Compounds are tested at a single concentration, which is 10^-5 M for most compounds. The reported endpoint is percent growth (GI% or GIPRCNT), where numbers from 0 - 100% represent growth inhibition, and numbers from -100% - 0 represent cell death. For example, a value of 40 represents 60% growth inhibition. A value of 0 means no net growth occurred over the course of the experiment. A value of -40 indicates 40% of cells at the beginning of the experiment died by the end of the experiment. A value of -100 means all cells are dead at the end of the experiment.
NCI-60 Human Tumor Cell Lines Screen was performed using the standard one-dose NCI protocol, which is described in more detail at https://dtp.cancer.gov/discovery_development/nci-60/default.htm.
Compounds with GIPRCNT values below 10 were considered active. Activity score was based on GIPRCNT using the following formula: […]
Score is 0 for GIPRCNT values of 100 or above, 50 for GIPRCNT values of 0, and 100 for GIPRCNT values of -100.
As for `CC(=O)O[C@H]1C(=O)[C@@]2(C)[C@H]([C@H](OC(=O)c3ccccc3)[C@]3(O)C[C@H](OC(=O)[C@H](O)[C@@H](NC(=O)c4ccccc4)c4ccccc4)C(C)=C1C3(C)C)[C@]1(OC(C)=O)CO[C@@H]1C[C@@H]2O`, the growth was 46.3% (inactive).

The same experiment, now with this note: 2.5 µM.
As to `CC(=O)O[C@H]1C(=O)[C@@]2(C)[C@H]([C@H](OC(=O)c3ccccc3)[C@]3(O)C[C@H](OC(=O)[C@H](O)[C@@H](NC(=O)c4ccccc4)c4ccccc4)C(C)=C1C3(C)C)[C@]1(OC(C)=O)CO[C@@H]1C[C@@H]2O`, the growth was 25.5% (inactive).

Still in this experiment, the particulars now being: 5 µM.
Turning to `CC(=O)O[C@H]1C(=O)[C@@]2(C)[C@H]([C@H](OC(=O)c3ccccc3)[C@]3(O)C[C@H](OC(=O)[C@H](O)[C@@H](NC(=O)c4ccccc4)c4ccccc4)C(C)=C1C3(C)C)[C@]1(OC(C)=O)CO[C@@H]1C[C@@H]2O`, the growth was 32% (inactive).

Still in this experiment, the particulars now being: 10 µM.
Turning to `CC[C@@]1(OC(=O)CN(C)C)C(=O)OCc2c1cc1n(c2=O)Cc2cc3c(N)cccc3nc2-1`, the growth was 7.95% (active).
Take `COc1ccc2c(c1)[nH]c1c(/C=C/c3ccccc3)nccc12`: the growth was 78.7% (inactive).
The same measure, in the same setting: under `O=C1C(Cl)=C(Cl)C(Cl)(Cl)C(Cl)C1(Cl)Cl` (stereo not given) stands 88.5% (inactive); under `COc1ccc(C(C#N)=C2C=CC(=NO)C=C2)cc1`, 95.8% (inactive).
The same measure, in the same setting: under `O=c1[nH]cc(/C=N\Nc2ccccc2)c(=O)[nH]1` stands 68.7% (inactive); under `Cc1cc(Cl)ccc1NC(=O)/C(Cl)=C1/Sc2ccccc2NC1=O`, 106% (inactive); under `Cc1cc(O)c2c(c1O)C(=O)C13C(=C2O)C(=O)C2C(O)C1C1C(O)C3C(=O)C3=C(O)c4c(O)cc(C)c(O)c4C(=O)C321` (stereo not given), 12.7% (inactive).
Still for that read-out and setting: for `C=C1N(C)c2ccc(Cl)cc2C1(C)C` the value was 54.8% (inactive); for `O=C(CNS(=O)(=O)Cc1ccccc1)NNc1ccccc1`, 75% (inactive); for `S=C1SCN(CCc2ccccc2)CN1CCc1ccccc1`, 101% (inactive).
As to `NCc1c(O)ccc2ccccc12`, the growth is 90.9% (inactive).
Still for that read-out and setting: for `CCOC(=O)[C@]1(Br)CC[C@@]1(Br)C(=O)OCC` the value was 98.1% (inactive); for `S=P(N1CC1)(N1CC1)N1CC1`, 98.5% (inactive) and 72.8% (inactive); for `CN(CC(=O)O)c1ccc(/C=C/c2ccnc3ccccc23)cc1`, 85.2% (inactive).
Take `CCC(C)(c1ccc(O)c(C)c1)c1ccc(O)c(C)c1`: the growth was 84.9% (inactive).
The same measure, in the same setting: for `COc1cc(N)ccc1Nc1c2ccccc2nc2ccccc12` the value was 81% (inactive).
On the same count and under the same terms, under `Nc1nc(N)c2cc(Sc3ccc4ccccc4c3)ccc2n1` stands 27.9% (inactive); under `CC(=O)O[C@H]1C(=O)[C@@]2(C)[C@H]([C@H](OC(=O)c3ccccc3)[C@]3(O)C[C@H](OC(=O)[C@H](O)[C@@H](NC(=O)c4ccccc4)c4ccccc4)C(C)=C1C3(C)C)[C@]1(OC(C)=O)CO[C@@H]1C[C@@H]2O`, 55.6% (inactive) and 33.2% (inactive); under `COc1ccc2oc(-c3ccc(Cl)cc3)c(N3CCN(C)CC3)c2c1`, 37.2% (inactive).
On the same count and under the same terms, for `CC1CCC2(C(=O)O)CCC3(C)C(=CCC4C5(C)CC(O)C(O)C(C)(CO)C5C(O)CC43C)C2C1C` (stereo not given) the value was 96.1% (inactive).
Take `N#C/C(=C/N1C(=O)/C(=C/c2ccc([N+](=O)[O-])cc2)SC1=S)c1nc2ccccc2s1`: the growth was 89.3% (inactive).
Still for that read-out and setting: for `CN(C)CCNc1cccc2sc3ccc(O)cc3c(=O)c12` the value was 40.4% (inactive).
On the same count and under the same terms, for `COc1cccc(C(c2cc3c(cc2O)OCO3)N2CCOCC2)c1OC` (stereo not given) the value was 97.8% (inactive).
Same read-out and setting: for `O=S(=O)(c1cc(Cl)ccc1O)c1cc(Cl)ccc1O` the value was 80.4% (inactive); for `O=[N+]([O-])c1cc(S(=O)(=O)Nc2ccccc2)ccc1Cl`, 95.7% (inactive); for `Cc1cc(C)c(N2C(=O)CC(Sc3ccccc3N)C2=O)c(C)c1` (stereo not given), 90.4% (inactive).
On to `CN(C)c1ccc(/C=C/c2ccnc3ccccc23)cc1N`, for which the growth was 70.5% (inactive).
Same read-out and setting: under `N#CC(=C1C=CC(=NO)C=C1)c1ccccc1` stands 10.3% (inactive).
Same read-out and setting: for `O=C(NC(=S)Nc1ccccn1)c1ccccc1` the value was 97.1% (inactive); for `CCC(=O)Oc1ccc(/C=N/NC(N)=S)nc1`, 32.5% (inactive); for `O=C(O)c1ccccc1.[Ag]`, 102% (inactive).
Same read-out and setting: under `Cc1cc(N=C2C=CC(=[N+](C)C)C=C2)c(N)cc1N` stands 88.7% (inactive).
In the case of `O=C1C=CC(=O)N1c1ccc(N2C(=O)C=CC2=O)cc1`, the growth was 102% (inactive).
In the case of `ClCCn1c(CCl)nc2ccc(Cl)cc21`, the growth is -47% (active).
On to `Cc1c(-c2ccccc2)[nH]c2ccccc12`, for which the growth is 114% (inactive).
For `COc1ccc(N)c2c1C(=O)c1ccccc1C2=O`, the growth was 93.9% (inactive).

Still in this experiment, the particulars now being: 100 µM.
Turning to `S=P(N1CC1)(N1CC1)N1CC1`, the growth is 44.1% (inactive).
